In the library only some 8% were active in any assay of this set; here they are far more common.
SW480 rerep: A quantitative high throughput screen for small molecules that induce DNA re-replication in SW480 colon adenocarcinoma cells. SW480 DNA re-replication, Hoechst DNA content imaging, 48 h. 1.8% of 340,000 active. AID 624297, 2012. Potency, µM (series often up to 46.1 µM), without a hit: at the highest dose re-replication activation, usual class: activators; further: % of control where 0% means no effect; nearly all actives have a fitted effect of over 55% in size
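Compounds, transferred as 23 nL by pin tool, were incubated with cells for 48 hr; DNA content per nucleus was then quantified by Hoechst staining and fluorescence plate imaging.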
MCF10A rerep: A quantitative high throughput screen for small molecules that induce DNA re-replication in MCF 10a normal breast cells. MCF 10A DNA re-replication, Hoechst nuclear intensity, 48 h. Potency, µM (doses to about 46.1 µM), for inactives: at the highest dose activity, positive = re-replication, actives largely listed as activators. 2.9% of 350,000 active; further: % of control where 0% means no effect; nearly all actives have a fitted effect of over 50% in size
HT1080-NT tox: qHTS for induction of synthetic lethality in tumor cells producing 2HG: qHTS for the HT-1080-NT fibrosarcoma cell line | Potency, µM (series often up to 46.1 µM), inactives show at the highest dose activity, negative = less viability, most hits filed as cytotoxic | HT-1080-NT fibrosarcoma viability, CellTiter-Glo ATP luminescence, 48 h | AID 686970, 2013 | 1.6% of 360,000 active;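 further: NT is the 2HG producing partner of a matched IDH1 knockdown line; 0% = DMSO-treated cells and -100% = media-only wells without cells; nearly all actives have a fitted effect of over 55% in size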
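750 cells/well, RPMI + 5% FBS; 2 h settle, compound pin-transfer, 48 h at 37 degrees C. CellTiter-Glo 10 min RT, luminescence. Normalized to DMSO and media-only wells.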
HT1080 IDH1KD tx: qHTS for induction of synthetic lethality in tumor cells producing 2HG: qHTS for the HT-1080-IDH1KD cell line; HT-1080 IDH1 knockdown viability, ATP luminescence, 48 h; Potency, µM (highest dose often 46.1 µM), for inactives: at the highest dose activity, negative = toxicity, most hits filed as cytotoxic; 2% of 360,000 active; AID 686971, 2013;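 further: 0% = DMSO wells and -100% = cell-free medium wells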
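In this qHTS, HT-1080 cells depleted of IDH1 are exposed for 48 h at 37 °C to compound titrations. Toxicity is scored from CellTiter-Glo luminescence, with DMSO as full viability and medium alone as none.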
KB-V1 MDR tox: qHTS assay for MDR1-selective chemotherapeutics: Primary screen using the drug-selected MDR subline cells KB-V1 | KB-V1 MDR cells viability, CellTiter-Glo, 72 h | Potency, µM (top dose mostly 46.1 µM), hits mostly cytotoxic | 3.4% of 400,000 active | AID 1347076, 2019; further: on the % scale 0 is the no-effect control and ±100 the full control effect; nearly all actives have a fitted effect of over 60% in size
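In this primary screen, KB-V1 cells overexpressing P-gp are incubated with library compounds (lowest to highest concentration) for 72 h at 37 degrees C before a luminescent ATP viability read.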
KB-3-1 tox: qHTS assay for MDR1-selective chemotherapeutics: Primary screen using the parental adenocarcinoma cell KB-3-1; KB-3-1 viability, CellTiter-Glo ATP luminescence, 72 h; Potency, µM (titrated, usually from 46.1 µM), usual class: cytotoxic; 1.4% of 400,000 active; AID 1347075, 2019; further: on the % scale 0 is the no-effect control and ±100 the full control effect; nearly all actives have a fitted effect of over 60% in size
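Luminescent ATP read-out (CellTiter-Glo) measures survival of drug-naive KB-3-1 cells after 72 h compound exposure at 37 °C. Titration series was screened from lowest to highest concentration, with DMSO vehicle plates as background controls.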
* hit, by the source's call; i = inactive; ? = inconclusive; / = no result given; [ ] = another dose, or the depositor's remark. The call rests on the fitted dose curve; in most records, active means well fitted curve in the direction sought with a large enough effect; inconclusive means small, poorly fitted or top-dose-only effect, or another doubt; inactive means no such curve, though single readings can be large; an effect the other way counts as inactive or inconclusive. Potency means the concentration at half of the fitted maximal effect.

SMILES	SW480 rerep	MCF10A rerep	HT1080-NT tox	HT1080 IDH1KD tx	KB-V1 MDR tox	KB-3-1 tox
Cn1c(-c2c(N)n(-c3ccccc3)c3nc4ccccc4nc23)nc2ccccc21	14.6µM*	8.2µM*	-12.9%	-17.5%	?	i
COc1cccc(N(CC(=O)NCC2CCCO2)C(=O)CCC(=O)Nc2nccs2)c1 (stereo not drawn)	-11.8%	-40.6%	1.6%	10.3%	i	i
O=C(O)c1cccc([N+](=O)[O-])c1C(=O)Nc1nc2ccccc2s1	5.6%	-1.2%	-1.2%	-4.4%	i	i
CCOC(=O)N1CCC(NC(=O)CS(=O)Cc2nc(-c3ccc(Cl)cc3)oc2C)CC1 (stereo not drawn)	13.6%	14.7%	18.4µM*	?	i	i
O=c1cc(-c2ccccc2)nc(/C=C/c2ccccc2)[nH]1	?	18.4µM*	3.5%	0.7%	i	i
CCCCN(CC)CCCNC(=O)c1cc2cc3ccc(C)cc3nc2o1	-62.7%	-19.6%	-17.4%	0.0%	i	i
CCOc1ccc(C(NC(=O)c2ccco2)c2ccc(OC)c(OC)c2)cc1 (stereo not drawn)	?	3.66µM*	-0.2%	-0.4%	?	i
COC(=O)c1c(NC(=O)c2nn(C)cc2Cl)sc2c1CCCC2	-1.7%	5.6%	8.2%	6.9%	5.8µM*	i
Cc1ccc(-c2csc3nc4c5ccccc5c(NCCCN(C)C)nn4c(=O)c23)cc1	?	18.4µM*	0.3%	-0.7%	i	?
COc1ccc(NC(=O)c2ccc(COCC(F)(F)F)cc2)cc1OC	-4.0%	6.8%	8.1%	-2.1%	20.6µM*	i
COc1ccc(-c2c(C)nn3c(N4CCOCC4)cc(C)nc23)cc1OC	-6.8%	14.4%	-15.4%	3.4%	i	i
CCCn1c(SCC(=O)Nc2ccccc2OC)nnc1-c1ccco1	9.2µM*	6.51µM*	16.4µM*	18.4µM*	?	?
Cc1ccc(NC(=O)c2cc(NC(=O)c3ccco3)ccc2N2CCOCC2)cc1	-2.6%	?	-2.1%	-9.7%	i	i
COc1cc(NC(=O)CCn2cnc3ccccc3c2=O)cc(OC)c1	/	/	/	/	i	i
Cc1ccccc1NS(=O)(=O)c1cc(C(=O)Nc2cccc(N(C)S(C)(=O)=O)c2)ccc1C	7.9%	14.6µM*	?	?	i	i
CCNS(=O)(=O)c1ccc(Br)c(OC)c1	-4.9%	-8.9%	5.5%	0.5%	i	i
COc1ccc(CCNCC(O)COc2cccc(C(C)=O)c2)cc1OC (stereo not drawn)	7.4%	3.8%	0.0%	8.2%	i	i
O=c1c2cnn(-c3ccccc3)c2nc(-c2cccs2)n1-c1ccc(Cl)cc1	-5.9%	?	2.4%	3.5%	i	i
Cc1cc(/C=C(/C#N)C(=O)Nc2ccccc2)c(C)n1-c1cccnc1	0.9%[9.22 µM]	22.0%	0.0%	1.7%	i	i
Cc1ccc(SCCNC(=O)CN(c2ccccc2)S(=O)(=O)N(C)C)cc1	/	/	/	/	i	i
Cc1cc(OCC(=O)N2CCC(C(=O)O)CC2)c2c(C)cc(=O)oc2c1	-4.9%	38.3%	-0.7%	-2.7%	i	i
CCCCCCC[n+]1c(/C=C/c2ccc(N(C)C)cc2)sc2ccccc21	/	/	/	/	?	i
COc1cc(-c2nnc(SCC(=O)N3CCCc4ccccc43)o2)cc(OC)c1OC	/	/	/	/	2.59µM*	i
O=[N+]([O-])c1ccc(-c2nnc(-c3ccccc3)c(N3CCOCC3)n2)cc1	-5.0%	5.6%	2.8%	3.4%	11.6µM*	i

Source: PubChem (National Center for Advancing Translational Sciences (NCATS))
